# Source: PubChem BioAssay (The Scripps Research Institute Molecular Screening Center)
# Only some compounds are listed: those with a hit (about 2.2% of all), similar ones and a draw of the others.
# MOR-DOR ag-1 – agonists of human mu-delta opioid receptor heterodimerization; activation, % at 9.3 µM; 0.3% of 340,000 active; cells, OPRM1-OPRD1 heterodimerization, luminescence; P35372+P41143;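 also: 0% = vehicle-treated cells and 100% = reference agonist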
# Target sequence (P35372 whole entry, looked up): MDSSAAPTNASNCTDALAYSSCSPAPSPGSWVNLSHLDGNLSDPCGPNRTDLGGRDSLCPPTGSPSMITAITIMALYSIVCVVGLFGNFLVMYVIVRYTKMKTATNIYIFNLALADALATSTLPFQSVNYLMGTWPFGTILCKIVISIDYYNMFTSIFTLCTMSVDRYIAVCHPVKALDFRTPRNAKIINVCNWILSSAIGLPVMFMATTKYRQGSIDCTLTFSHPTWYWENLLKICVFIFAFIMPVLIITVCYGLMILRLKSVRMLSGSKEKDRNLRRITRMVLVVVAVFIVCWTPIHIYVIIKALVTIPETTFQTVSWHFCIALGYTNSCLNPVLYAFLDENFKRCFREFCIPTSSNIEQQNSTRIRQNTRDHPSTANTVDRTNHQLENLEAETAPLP
# Target sequence (P41143 whole entry, looked up): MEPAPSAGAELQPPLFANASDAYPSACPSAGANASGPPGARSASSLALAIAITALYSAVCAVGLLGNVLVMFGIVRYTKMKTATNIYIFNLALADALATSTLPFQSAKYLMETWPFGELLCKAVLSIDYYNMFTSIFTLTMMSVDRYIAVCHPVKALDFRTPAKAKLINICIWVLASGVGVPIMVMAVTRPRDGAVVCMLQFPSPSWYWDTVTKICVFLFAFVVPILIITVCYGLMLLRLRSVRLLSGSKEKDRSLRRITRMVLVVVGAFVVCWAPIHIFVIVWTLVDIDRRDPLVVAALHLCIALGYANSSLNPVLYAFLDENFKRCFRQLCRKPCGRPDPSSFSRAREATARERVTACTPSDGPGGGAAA
# m5-HT2A agonist – activates the mouse 5-HT2A serotonin receptor. 0.66% of 360,000 active. CHO-K1 mHTR2A beta-arrestin complementation, luminescence; percent of 30 µM serotonin response. P35363. activation, % at 7.6 µM;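 active = activation above a run cutoff, the mean activation of all tested compounds plus 3 SD, cut at about 14% in these data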;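 also: 0% = plate median of compound wells and 100% = 30 µM serotonin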
# HTR5A ag ctr – counter-screen for OPRM1-OPRD1 agonists: human HTR5A agonism; activation, % at 9.3 µM; HTR5A agonist assay, luminescence, cell-based; 0.61% of 340,000 active; P47898; in the data active = activation mostly above about 9.5%, no sharp cut-off; inactive = mostly below about 7.6%;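 also: 0% = cells with vehicle only and 100% = reference agonist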
# HTR5A inv ag – counter-screen for OPRM1-OPRD1 inverse agonists: human HTR5A inverse agonism; HTR5A cell line, luminescence; AID 504634; 0.083% of 340,000 active; inhibition, % at 9.3 µM; P47898; in the data active = inhibition mostly above about 23%, no sharp cut-off; inactive = mostly below about 18%;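 also: 0% = cells with DMSO and 100% = no-cell wells with DMSO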
# MOR-DOR inv ag – inverse agonist of human OPRM1-OPRD1 heterodimerization. P35372+P41143. cell-based MOR-DOR heterodimer luminescence, inverse agonism. inhibition, % at 9.3 µM. 0.21% of 340,000 active. AID 504357; in the data active = inhibition above about 22%, passing the limit was not always enough;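 also: 0% = cells with DMSO and 100% = wells without cells with DMSO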
# HGIII-sPLA2 inh – Inhibits HGIII-sPLA2 liposome hydrolysis, primary screen. Q9NZ20. QFRET BODIPY PC-A2 liposome hydrolysis, fluorescence. inhibition, % at 12.2 µM. 0.56% of 370,000 active;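 active = inhibition above mean plus 3 SD of compounds lying within the high and low control bounds, cut at about 19% in these data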;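 also: 0% = median of test compound wells and 100% = no enzyme DMSO wells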
# MOR-DOR ag-2 – promotes OPRM1-OPRD1 heterodimerization in HTR5A counter-screen. U2OS counter-screen cells, complementation luminescence, 3 h. AID 504913. activation, % at 9.3 µM. shares compounds with HTR5A ag ctr. 13% of 800 active
# HTR5A ag confirm – confirmation of human HTR5A agonists; shares compounds with HTR5A ag ctr; 17% of 800 active; activation, % at 9.3 µM; HTR5A agonist cell assay, luminescence; in the data active = activation above about 17%;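 also: 0% = cells with vehicle only and 100% = full reference agonist response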
# An asterisk follows results filed as active; · = no result shown. Rule as the data show it, unless noted: active = activation above about 18%; inactive = the rest.
SMILES,MOR-DOR ag-1,m5-HT2A agonist,HTR5A ag ctr,HTR5A inv ag,MOR-DOR inv ag,HGIII-sPLA2 inh,MOR-DOR ag-2,HTR5A ag confirm
COC/C=C/C1=CC2=CC(=O)C(C)(OC(=O)c3cnc4ccccc4n3)C(=O)C2=CN1CCCOC(C)C (stereo unspecified),2,-1,18*,-45,-9,-8,42*,0
NC(=O)c1ccc(NC(=O)COC(=O)CCSc2ccccc2)cc1,-3,-1,15*,-42,16,-2,7,7
C/C(=N\NC(=O)CNc1ccccc1)c1ccccc1,-1,-1,18*,-49,3,2,0,0
O=C(O/N=C(\c1ccccc1)c1ccccn1)c1cccc2ccccc12,2,-2,39*,-97,-9,-1,133*,4
CC(C)(C)c1ccc(C(=O)NN=C2CCCC2)cc1,2,-1,15*,-24,-10,9,1,1
CCN1CCN(c2cc(-c3ccccc3)nc3cc(-c4cccc(F)c4)nn23)CC1,10,8,14*,-8,-45,-12,11,-3
CC(=O)NCCNC(=O)c1ccc(Cn2c(=O)[nH]c3ccsc3c2=O)cc1,-2,5,3,-10,8,-3,·,·
CCC(C(=O)OC)n1cnc2scc(-c3ccc(C)c(C)c3)c2c1=O (stereo unspecified),3,-6,-2,7,-15,-5,·,·
CC(C)c1c(C(=O)N/N=C/c2ccc(OCc3ccccc3)cc2)nnn1-c1nonc1N,2,-1,22*,-4,-13,-7,41*,-1
CC1(C)Cc2c(C#N)c(N3CCN(C(=O)c4ccco4)CC3)nc(-c3ccco3)c2CS1,-1,9,18*,-32,7,0,0,5
COc1cc(-c2nc3ccc(C)cn3c2Nc2ccc3c(c2)OCCO3)ccc1O,2,-1,43*,-108,-13,-8,3,39*
CNC(=S)/N=C(/Nc1ccccc1)c1ccccc1,-2,1,2,-5,12,10,·,·
Cc1ccc(S(=O)(=O)N/N=C\C=C\c2ccccc2)cc1,2,-3,38*,-74,-12,-5,1,4
COc1ccc(NC(=O)CSc2nc3nc(C)cc(C)n3n2)cc1,-1,-1,4,-11,9,10,·,·
CC1CCCC(NC(=O)COC(=O)c2cc(S(=O)(=O)N3CCOCC3)ccc2F)C1C (stereo unspecified),0,-7,18*,-47,0,-2,4,6
COc1cccc(CNC(=O)C2CCC(CNS(=O)(=O)c3cccc4cccnc34)CC2)c1OC (stereo unspecified),·,·,·,·,·,-7,·,·
COC(=O)CCC[C@H]1CC2(C[C@H](CCCO[Si](C)(C)C(C)(C)C)N1C(=O)OC(C)(C)C)OCCO2,-1,4,16*,-40,5,4,119*,2
C#CCN1C(=O)[C@]2(NCCc3c2[nH]c2ccc(OC)cc32)c2ccccc21,·,·,·,·,·,1,·,·
Cn1c(SCC(=O)NCC2CCCO2)nc2c([nH]c3ccccc32)c1=O (stereo unspecified),1,0,22*,-6,-4,-1,-1,1
CCC(=O)OCCNc1cc(Sc2nc3ccccc3s2)c2nonc2c1[N+](=O)[O-],0,-2,-1,10,1,11,·,·
CC(=O)Nc1ccc2nc(NC(=O)c3cccnc3)sc2c1,0,7,15*,-34,-1,1,2,51*
Nn1c(SCC(=O)Nc2nccs2)nnc1-c1cc(-c2ccc(F)cc2)n[nH]1,·,·,·,·,·,3,·,·
O=C(c1ccc(Cn2c(=S)[nH]c3ccccc3c2=O)cc1)N1CCN(c2ccccn2)CC1,3,3,16*,-43,-15,3,0,-3
CN(C)C(=O)C[n+]1ccc(C(N)=O)cc1,0,2,-4,-38,1,11,·,·
COc1ccccc1N1CCN(C(=O)c2cccc(C(=O)N3CCN(c4ccccc4OC)CC3)c2)CC1,0,2,15*,-36,0,-5,4,-4
SMILES,MOR-DOR ag-1,m5-HT2A agonist,HTR5A ag ctr,HTR5A inv ag,MOR-DOR inv ag,HGIII-sPLA2 inh,MOR-DOR ag-2,HTR5A ag confirm
COc1ccccc1/C=N/NC(=O)CC(=O)NCc1cccnc1,-3,-1,-5,13,18,-3,·,·
CC(C)(C)N(Cc1cn(Cc2ccccc2)nn1)S(=O)(=O)c1ccc(F)cc1Br,·,·,·,·,·,-5,·,·
COC(=O)[C@]12C[C@H](CC(=O)NCCCCc3ccccc3)C(=O)N(Cc3ccco3)C1=C[C@H](C1CCCC1)O[C@@H]2C,·,·,·,·,·,-21,·,·
Cc1cc(C)c2sc(N(CCCN(C)C)C(=O)c3ccc(S(=O)(=O)N4CCCc5ccccc54)cc3)nc2c1,2,-12,3,-7,-13,-12,·,·
COC(=O)CN1CCN(C(=O)c2csc(-c3ccccc3)n2)CC1,·,·,·,·,·,-6,·,·
COc1ccc(S[C@]2(C(=O)N3CCN(C(C)=O)CC3)CC(=O)N[C@@H]2c2ccc(OC)cc2)cc1,·,·,·,·,·,1,·,·
Cc1c(N=C/C=C2\N(C)c3ccccc3C2(C)C)c(=O)n(-c2ccccc2)n1C,-2,-3,48*,-125,10,8,2,32*
CC(=O)c1cccc(NC(=O)COc2ccccc2)c1,-1,-1,15*,-36,4,2,5,13
COc1cccc(N=C(N)N=C(N)N)c1,0,2,16*,-43,-2,3,2,2
COC(=O)[C@]12C[C@H](CC(=O)N3CCOCC3)C(=O)N(CCc3ccc(OC)c(OC)c3)C1=C[C@H](C1CCCC1)O[C@@H]2C,·,·,·,·,·,5,·,·
O=C(COC(=O)CCC(=O)c1cccs1)Nc1cccc(F)c1,0,3,18*,-43,1,7,1,6
O=C(CCCc1ccccc1)Nc1ccc2c(c1)OCCO2,-1,-6,5,-14,8,-4,·,·
O=C(Cn1cc(CNC(=O)C2CCCCC2)nn1)Nc1cc(C(F)(F)F)ccc1Cl,-1,-2,20*,0,5,4,-4,-17
O=C(N[C@@H](Cc1cccnc1)C(=O)N1CCC[C@H]1C(=O)NCCc1ccccc1Cl)c1cccs1,·,·,·,·,·,1,·,·
CN1CCN(S(=O)(=O)c2ccc(NC(=O)Nc3cccc(Cl)c3)cc2)CC1,6,-9,17*,-89,-33,-34,8,7
